# Measured values as given in PubChem BioAssay (Tox21).
# Inconclusive results are not listed. A call without a number means that no potency is given here. Active and inactive are the calls of the source. Unless noted, calls come from the whole dose curve; as a rule, active = well fitted curve in the direction sought with a large enough effect in the repeat runs; inconclusive = weak or mixed curves; inactive = no such curve, though single readings can be large; an effect the other way counts as inactive or inconclusive.
# Experiments:
# [1] = target: Luciferin 4-monooxygenase (Photinus pyralis) (UniProt P08659); assay: qHTS assay to identify small molecule inhibitors of firefly luciferase (AID 1224835); note: series mostly up to about 120 µM; nearly all actives have a fitted effect of over 25% in size
# Sequence of Luciferin 4-monooxygenase (Photinus pyralis) (P08659 whole entry, looked up): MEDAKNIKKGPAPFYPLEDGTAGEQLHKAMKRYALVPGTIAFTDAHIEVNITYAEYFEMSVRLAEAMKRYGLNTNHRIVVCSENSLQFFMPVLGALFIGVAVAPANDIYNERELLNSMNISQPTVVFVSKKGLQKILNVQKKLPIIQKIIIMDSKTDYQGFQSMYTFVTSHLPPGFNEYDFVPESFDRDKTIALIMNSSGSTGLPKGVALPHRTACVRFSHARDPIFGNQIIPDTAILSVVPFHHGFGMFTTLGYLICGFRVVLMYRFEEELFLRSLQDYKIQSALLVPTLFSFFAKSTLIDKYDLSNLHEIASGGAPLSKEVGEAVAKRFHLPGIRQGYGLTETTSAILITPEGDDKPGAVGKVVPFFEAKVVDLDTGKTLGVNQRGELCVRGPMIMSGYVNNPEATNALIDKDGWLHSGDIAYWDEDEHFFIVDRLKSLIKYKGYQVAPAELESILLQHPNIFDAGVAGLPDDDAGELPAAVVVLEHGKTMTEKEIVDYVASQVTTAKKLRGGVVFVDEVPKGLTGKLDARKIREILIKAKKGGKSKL
# How it was run: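 Quantitative HTS format; KM concentrations of both substrates. Purified P. pyralis FLuc activity quantified from luminescence images.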
# [2] = qHTS RealTime-Glo MT Cell Viability Assay in HEK293 cells - 0 hour (AID 1224880); note: top concentration of the series differs between compounds; nearly all actives have a fitted effect of over 45% in size
# How it was run: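 Kinetic, non-lysing viability readout. Seed HEK293 (600/well) with reagent, incubate 5 h at 37 C/5% CO2, pin 23 nL compound in DMSO, incubate at 37 C, read luminescence at 0, 8, 16, 24, 32, 40 h.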
# [3] = qHTS assay to identify small molecule antagonists of the sonic hedgehog signaling (Shh) pathway (AID 1259369; calls by dose curve; note: nearly all actives have a fitted effect of over 45% in size)
# How it was run: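 Read-out is luminescence from a firefly luciferase gene controlled by the Gli1 response element, in 3T3Gli1-Luc cells pre-incubated 4hr then exposed to compounds and conditioned medium for 24hr.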
# [4] = qHTS assay to identify small molecule antagonists of the progesterone receptor (PR) signaling pathway - cell viability counter screen (AID 1346798); note: series mostly up to about 92 µM; nearly all actives have a fitted effect of over 50% in size
# How it was run: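 ATP content as viability readout: CellTiter-Glo luminescence, 30 min room temperature, in PR-UAS-bla HEK293T cells after 16 hr compound/R5020 treatment at 37C and 5% CO2.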
# [5] = test system: estrogen-related receptor alpha (ERRalpha) with PGC-1alpha coactivator, human; assay: qHTS assay to identify small molecule antagonists of the estrogen related receptor signaling pathway with the pleiotropic PPARgamma coactivator (PGC) (AID 1224821; calls by dose curve;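 note: series mostly up to about 46 µM; lower luminescence signal means antagonism of PGC/ERR signalling; nearly all actives have a fitted effect of over 50% in size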)
# How it was run: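 Screening used NTP's PGC/ERR cells, dosed via pin tool with compound in DMSO alongside positive and negative controls. After 18 h at 37 C, One-Glo reagent sat 30 min at room temperature before luminescence detection.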
# [6] = qHTS assay to identify small molecule antagonists of the estrogen related receptor (ERR) signaling pathway from Tox21 library - cell viability counter screen (AID 1224834); note: nearly all actives have a fitted effect of over 30% in size
# How it was run: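 Counter screen run in ERR cells (2,000 cells/well): cells pre-incubated 6 h, then treated with compounds for 17.5 h at 37 C. Fluorescence was read 30 min after CellTiter-Fluor addition.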
# [7] = qHTS assay to identify small molecule antagonists of the estrogen related receptor signaling pathway with the pleiotropic PPARgamma coactivator (PGC) from Tox21 10K library - cell viability counter screen (AID 1224840; active = well fitted cell-killing curve with a large enough effect in the repeat runs, not every such curve was filed as active; note: nearly all actives have a fitted effect of over 40% in size)
# How it was run: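 Readout: fluorescence intensity from CellTiter-Fluor after 30 min at 37 C/5% CO2. Preceded by 17.5 h treatment of PGC/ERR cells with DMSO-dissolved compounds, added 6 h post-seeding.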
# [8] = qHTS assay to identify small molecule antagonists of the estrogen related receptor signaling pathway with the pleiotropic PPARgamma coactivator (PGC) from Tox21 10K library (AID 1224841; call rule not given here; note: series mostly up to about 92 µM; actives are mostly falling curves and most rising ones were filed inactive; nearly all actives have a fitted effect of over 50% in size)
# How it was run: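 One-Glo luminescence, measured after half an hour at room temperature, quantified reporter output of PGC/ERR cells. These had been plated at 2,000 per well, incubated 6 h, dosed with compounds in DMSO, then kept 18 h at 37 C.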
# [9] = qHTS assay to identify small molecule antagonists of the estrogen related receptor (ERR) signaling pathway from Tox21 library (AID 1224848); note: nearly all actives have a fitted effect of over 50% in size
# How it was run: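 Tox21 10K compounds in DMSO tested for ERR pathway antagonism in NTP's ERR cell line; 18 h, 37 C exposure; ONE-Glo luminescence.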
# [10] = qHTS assay to identify small molecule antagonists of the androgen receptor (AR) signaling pathway using the MDA cell line in the presence of 0.5 nM R1881 - cell viability counter screen (AID 1259242); note: nearly all actives have a fitted effect of over 45% in size
# How it was run: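 Cells seeded at 3,000/well and allowed 5 hr at 37C, 0% CO2 before compound transfer and R1881 (0.5 nM final) addition; 16 hr later, live-cell protease fluorescence indicated cytotoxicity.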
# [11] = target: Nuclear receptor subfamily 1 group I member 2 (Homo sapiens) (UniProt O75469); assay: Human pregnane X receptor (PXR) small molecule agonists, qHTS assay (AID 1346982); note: nearly all actives have a fitted effect of over 35% in size
# Sequence of Nuclear receptor subfamily 1 group I member 2 (Homo sapiens) (O75469 whole entry, looked up): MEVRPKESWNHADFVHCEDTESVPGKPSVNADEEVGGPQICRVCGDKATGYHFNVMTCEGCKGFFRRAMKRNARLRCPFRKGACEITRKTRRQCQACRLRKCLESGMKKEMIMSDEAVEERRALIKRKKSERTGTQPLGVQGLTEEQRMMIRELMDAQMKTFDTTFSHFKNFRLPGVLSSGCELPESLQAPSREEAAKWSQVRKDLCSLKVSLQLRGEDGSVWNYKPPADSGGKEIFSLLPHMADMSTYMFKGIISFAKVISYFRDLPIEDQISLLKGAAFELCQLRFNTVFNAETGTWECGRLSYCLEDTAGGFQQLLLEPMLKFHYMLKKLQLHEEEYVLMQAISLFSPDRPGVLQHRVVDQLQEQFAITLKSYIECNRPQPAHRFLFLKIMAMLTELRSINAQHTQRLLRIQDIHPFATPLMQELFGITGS
# How it was run: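 Tox21 qHTS; PXR-Luc HepG2; compounds pinned from DMSO; 24 hr, 37 C; ONE-Glo luciferase detection, 30 min room temperature.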
# [12] = qHTS assay to identify small molecule agonists of the sonic hedgehog signaling (Shh) pathway (AID 1259368; calls by dose curve;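 note: NIH/3T3-derived 3T3Gli1-Luc cells carrying a stable Gli1-driven firefly luciferase reporter; series mostly up to about 92 µM; nearly all actives have a fitted effect of over 15% in size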)
# How it was run: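 Following a 24 hr incubation with DMSO-dissolved compounds at 37 C, 5% CO2, Gli1-Luc NIH/3T3-derived cells received luciferase reagent for 30 min at room temperature prior to luminescence measurement.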
# [13] = target: Thyrotropin-releasing hormone receptor (Homo sapiens) (UniProt P34981); assay: qHTS assay to identify small molecule antagonists of the thyrotropin-releasing hormone receptor (TRHR) signaling pathway (AID 1346877; active = well fitted inhibition curve with a large enough effect in the repeat runs, not every such curve was filed as active; note: series mostly up to about 51 µM)
# Sequence of Thyrotropin-releasing hormone receptor (Homo sapiens) (P34981 whole entry, looked up): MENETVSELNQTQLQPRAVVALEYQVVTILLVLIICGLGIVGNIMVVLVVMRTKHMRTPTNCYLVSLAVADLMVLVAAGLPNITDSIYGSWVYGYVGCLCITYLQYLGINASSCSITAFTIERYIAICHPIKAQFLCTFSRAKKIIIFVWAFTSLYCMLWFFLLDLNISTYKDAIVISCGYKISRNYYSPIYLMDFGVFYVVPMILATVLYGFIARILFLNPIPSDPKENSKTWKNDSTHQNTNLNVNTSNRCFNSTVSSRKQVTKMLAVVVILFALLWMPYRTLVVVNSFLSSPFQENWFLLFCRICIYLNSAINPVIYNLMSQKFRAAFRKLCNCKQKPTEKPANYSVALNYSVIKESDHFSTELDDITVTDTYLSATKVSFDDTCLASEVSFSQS
# How it was run: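 Calcium signal in dye-loaded TRHR/HEK293 cells; compounds added 5 min before TRH (1 nM final); fluorescence monitored 3 min at 1 s steps.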
# [14] = target: Thyrotropin-releasing hormone receptor (Homo sapiens) (UniProt P34981); assay: qHTS assay to identify small molecule agonists of the thyrotropin-releasing hormone receptor (TRHR) signaling pathway (AID 1346891; calls by dose curve;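 note: HEK293 cells expressing TRHR with calcium dye readout; series mostly up to about 58 µM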)
# How it was run: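 In 1536-format, 1500 TRHR-Hek293 cells per well grew 18 h, took up calcium dye for 2 h at 37 °C, received compound, and were read kinetically; 15-point titrations, triplicates.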
# [15] = Caspase-3/7 induction in CHO-K1 cells by small molecules, qHTS assay (AID 1346980); note: nearly all actives have a fitted effect of over 15% in size
# How it was run: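 Wild-type cells were seeded at 1,500 per well and settled 5 hr at 37 C, 5% CO2, then exposed to DMSO-dissolved compounds for 17 hr. Caspase-Glo 3/7 reagent was added, and luminescence was read after 30min at room temperature.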
# [16] = target: Nuclear receptor subfamily 1 group I member 3 (Homo sapiens) (UniProt Q14994); assay: qHTS assay to identify small molecule agonists of the constitutive androstane receptor (CAR) signaling pathway (AID 1224839);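 note: HepG2 cells stably carrying human CAR and a CYP2B6 luciferase reporter; series mostly up to about 92 µM; nearly all actives have a fitted effect of over 15% in size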
# Sequence of Nuclear receptor subfamily 1 group I member 3 (Homo sapiens) (Q14994 whole entry, looked up): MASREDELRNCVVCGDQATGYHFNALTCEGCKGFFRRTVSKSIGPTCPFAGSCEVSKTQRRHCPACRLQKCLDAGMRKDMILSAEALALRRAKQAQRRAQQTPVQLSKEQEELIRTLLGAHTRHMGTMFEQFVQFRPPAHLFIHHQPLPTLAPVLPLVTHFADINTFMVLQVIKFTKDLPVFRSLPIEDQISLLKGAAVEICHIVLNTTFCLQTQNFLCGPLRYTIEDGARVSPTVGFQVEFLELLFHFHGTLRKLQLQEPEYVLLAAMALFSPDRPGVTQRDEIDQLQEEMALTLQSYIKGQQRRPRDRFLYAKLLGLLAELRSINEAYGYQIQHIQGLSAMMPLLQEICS
# How it was run: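 Using human hepatoma HepG2 cells engineered with hCAR and a CYP2B6-2.2kb reporter, 15-concentration compound series were incubated 24 h alongside PK11195 at 0.75 uM final, with luminescence quantified afterwards.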
# [17] = qHTS assay to identify small molecule agonists of the hypoxia (HIF-1) signaling pathway (AID 1224846; active = well fitted activation curve with a large enough effect in the signal ratio in the repeat runs, not every such curve was filed as active; the % refers to the signal ratio)
# How it was run: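 ME-180 HRE-bla reporter cells; compounds in DMSO, 17 h at 37C; read-out beta-lactamase via CCF4-AM FRET.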
# [18] = qHTS assay to identify small molecule HDAC inhibitors (AID 1259364);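 note: wild-type HCT-116 cells with endogenous class I/II HDAC activity; top concentration of the series differs between compounds; nearly all actives have a fitted effect of over 45% in size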
# How it was run: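 HCT-116 wt cells, 1,500/well, overnight attach. Compounds (DMSO) 2 h, 37 °C. HDAC-Glo I/II, 30 min RT. Luminescence.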
# [19] = target: Estrogen receptor (Homo sapiens) (UniProt P03372); assay: qHTS assay to identify small molecule antagonists of the estrogen receptor alpha (ER-alpha) signaling pathway using the BG1 cell line in the presence of 0.1 nM 17-beta-estradiol (AID 1259244); note: nearly all actives have a fitted effect of over 50% in size
# Sequence of Estrogen receptor (Homo sapiens) (P03372 whole entry, looked up): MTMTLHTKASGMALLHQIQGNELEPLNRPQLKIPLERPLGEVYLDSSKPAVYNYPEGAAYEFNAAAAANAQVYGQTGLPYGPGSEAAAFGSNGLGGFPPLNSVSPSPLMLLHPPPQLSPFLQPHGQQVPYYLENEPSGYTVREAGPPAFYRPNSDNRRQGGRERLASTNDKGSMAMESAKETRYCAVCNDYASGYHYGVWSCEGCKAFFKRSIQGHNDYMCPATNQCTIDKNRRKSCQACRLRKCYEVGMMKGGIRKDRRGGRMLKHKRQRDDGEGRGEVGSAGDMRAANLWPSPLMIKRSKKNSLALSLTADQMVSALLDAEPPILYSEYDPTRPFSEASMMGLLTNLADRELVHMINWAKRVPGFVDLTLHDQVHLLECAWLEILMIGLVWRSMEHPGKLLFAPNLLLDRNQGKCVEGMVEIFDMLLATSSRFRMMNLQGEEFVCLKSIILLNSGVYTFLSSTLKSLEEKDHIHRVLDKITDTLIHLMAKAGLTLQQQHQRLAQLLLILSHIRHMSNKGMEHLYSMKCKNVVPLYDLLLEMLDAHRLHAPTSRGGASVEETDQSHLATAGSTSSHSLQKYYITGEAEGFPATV
# How it was run: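 Luciferase signal from VM7Luc4E2 ERE-reporter cells, co-dosed with test compound and 0.1 nM final 17beta-estradiol for 22 h, read with ONE-Glo.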
# [20] = target: Estrogen receptor (Homo sapiens) (UniProt P03372); assay: qHTS assay to identify small molecule agonists of the estrogen receptor alpha (ER-alpha) signaling pathway in the presence of an antagonist (AID 1259383; calls by dose curve; note: top concentration of the series differs between compounds; nearly all actives have a fitted effect of over 15% in size)
# How it was run: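 Luminescent ERE-luciferase reporter, VM7Luc4E2 cells (endogenous ER-alpha); 10.0nM ICI-182,780 final; 15-point compound titration; 22hr at 37C; ONE-Glo, 30min RT.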
smiles,measurement,setting,value
Cc1ccc(O)cc1C,Potency,[1],inactive
same,outcome,[2],inactive
same,Potency,[3],inactive
same,Potency,[4],inactive
CCNC(=O)[C@H]1O[C@@H](n2cnc3c(N)ncnc32)[C@H](O)C1O (stereo partly drawn),Potency,[5],inactive
CN[C@@H]1C[C@@H](c2ccc(Cl)c(Cl)c2)c2ccccc21,Potency,[5],inactive
O=C(O)/C=C/C(=O)O,Potency,[6],inactive
same,Potency,[7],inactive
same,Potency,[8],inactive
same,Potency,[9],inactive
same,Potency,[10],inactive
same,Potency,[11],inactive
NC(Cc1cc(O)c(O)cc1O)C(=O)O (stereo not drawn),Potency,[5],inactive
CCC1C(=O)OCC1Cc1cncn1C (stereo not drawn),Potency,[6],inactive
same,Potency,[7],inactive
same,Potency,[8],inactive
same,Potency,[9],inactive
O=[N+]([O-])c1ccccc1Cl,Potency,[1],inactive
same,outcome,[2],inactive
same,outcome,[12],inactive
same,Potency,[4],inactive
same,outcome,[13],inactive
same,outcome,[14],inactive
same,outcome,[15],inactive
Clc1nc(Cl)c(Cl)c(Cl)c1Cl,Potency,[16],inactive
C[N+]1(C)[C@@H]2CC(OC(=O)[C@H](CO)c3ccccc3)C[C@H]1[C@@H]1O[C@@H]12 (stereo partly drawn),Potency,[6],inactive
same,Potency,[7],inactive
N#CCCNCCC#N,outcome,[17],inactive
O=C(O)/C=C\C(=O)O,Potency,[6],inactive
same,Potency,[7],inactive
same,Potency,[8],inactive
same,Potency,[9],inactive
same,Potency,[10],inactive
same,Potency,[11],inactive
COC[C@H]1OC(=O)c2coc3c2[C@@]1(C)C1=C(C3=O)C2CCC(=O)[C@@]2(C)C[C@H]1OC(C)=O (stereo partly drawn),Potency,[5],inactive
Cc1ccc2ccccc2c1C,Potency,[1],inactive
same,outcome,[2],inactive
same,outcome,[18],inactive
same,Potency,[4],inactive
CC(C)(C)c1ccc(O)cc1,outcome,[2],inactive
same,Potency,[4],inactive
CN(C)CCCCCCN(C)C,Potency,[10],inactive
O=S(=O)(O)c1cc(O)ccc1O,Potency,[10],inactive
CCC1(c2cnc[nH]2)Cc2ccccc2C1,Potency,[10],inactive
same,Potency,[19],inactive
same,outcome,[20],inactive
c1ccccc1,Potency,[10],inactive
same,Potency,[19],inactive
same,outcome,[20],inactive
same,Potency,[11],inactive
Oc1c(Cl)cc(Cl)cc1Cl,outcome,[2],inactive
same,outcome,[18],inactive
same,Potency,[4],inactive
